Consider 40 compounds from PubChem BioAssay (NCATS).

Inconclusive results are not listed. A call without a number means that no potency is given here. The source made the active and inactive calls. The call rests on the fitted dose curve; in most records, active means well fitted cell-killing curve with a large enough effect; inconclusive means small, poorly fitted or top-dose-only effect, or effect the other way; inactive means no such curve, though single readings can be large or run the other way. Non-standard residues stand in square brackets, D forms with d. Residues, ends and D or L forms follow the SMILES beside them. *: point of attachment. Sta = CC(C)C[C@H](N)[C@@H](O)CC(=O)O; Isovaleryl = CC(C)CC(=O)*
Potency means the concentration at half of the fitted maximal effect.

The experiment can be described thus: Quantitative High-Throughput drug screen in 47 multiple myeloma cell lines against the NCATS MIPE library collection: KHM11_PLB cell viability assay (AID 1918962). Further: nearly all actives have a fitted effect of over 35% in size. The settings on record: KHM11 myeloma cell viability, CellTiter-Glo ATP luminescence, 48 h; series mostly up to 45.8 µM. The text has this: PI: Beverly A. Mock Ph.D.
Laboratory of Cancer Biology and Genetics,
Center for Cancer Research, National Cancer Institute,
National Institute of Health, Bethesda, Maryland
Drug resistance and disease progression are common in multiple myeloma (MM) patients, underscoring the need for new therapeutic combinations. […] We hypothesized that effective combinations would reduce MYC expression and enhance p16 activity. […] These preclinical data identify potentially useful drug combinations for evaluation in drug-resistant MM and reveal potential mechanisms of combined drug sensitivity.
Described herein is the primary MIPE qHTS used to cherrypick compounds. Validated compounds were then further tested for potential synergistic activiy.
[1] Peat TJ, Gaikwad SM, Dubois W, Gyabaah-Kessie N, Zhang S, Gorjifard S, Phyo Z, Andres M, Hughitt VK, Simpson RM, Miller MA, Girvin AT, Taylor A, Williams D, D'Antonio N, Zhang Y, Rajagopalan A, Flietner E, Wilson K, Zhang X, Shinn P, Klumpp-Thomas C, McKnight C, Itkin Z, Chen L, Kazandijian D, Zhang J, Michalowski AM, Simmons JK, Keats J, Thomas CJ, Mock BA. Drug combinations identified by high-throughput screening promote cell cycle transition and upregulate Smad pathways in myeloma. Cancer Lett. 2023 Aug 1;568:216284. doi: 10.1016/j.canlet.2023.216284. Epub 2023 Jun 24. PMID: 37356470; PMCID: PMC10408729.
SEQUENCE No. (e.g., 1, 2, 3, etc.); […] (e.g., Cells, Incubation, Reagent, etc.); VALUE and DESCRIPTION.
1; Cells; 5 uL; white, solid bottom 1536-well Greiner assay plate.
2; Compounds; 23 nL; Kalypsis pin tool (Wako USA) equipped with a 1536-well pin head to transfer to the assay plates.
3; Incubation; 48 hours; 37C incubation.
4; Reagent;5uL; CellTiter Glo (Promega).
5; Detector; 425V; Luminescence; Viewlux PerkinElmer.
NOTES (numbers refer to Sequence numbers above)
1. The cell-based screening methods employed in this study were like those previously published. Briefly, the corresponding myeloma cell lines were screened in 1,536-well plates with 500 cells, 5-uL per well for inhibition of cell viability (assessed by measuring ATP levels with CellTiterGlo).
2. NCATS MIPE 4.0 library of approved and investigational drugs were added using the Kalypsis pin tool. Wells treated with DMSO only for 100% viability and media only wells for 0% viability were used as controls.
3. The assay plates were covered and incubated for 48 hours in a 37C, 5% CO2 incubator with controlled humidity.
4. After 48 hours, CellTilter-GloTM luminescent substrate mix (Promega) reagent was added to the assay plate and plates we incubated for 5 min at room temperature.
5. Signal was measured as median relative luminescence units on a ViewLux (PerkinElmer) multiplate reader.
[1] Heske CM, Davis MI, Baumgart JT, Wilson K, Gormally MV, Chen L, Zhang X, Ceribelli M, Duveau DY, Guha R, Ferrer M, Arnaldez FI, Ji J, Tran HL, Zhang Y, Mendoza A, Helman LJ, Thomas CJ. Matrix Screen Identifies Synergistic Combination of PARP Inhibitors and Nicotinamide Phosphoribosyltransferase (NAMPT) Inhibitors in Ewing Sarcoma. Clin Cancer Res. 2017 Dec 1;23(23):7301-7311. doi: 10.1158/1078-0432.CCR-17-1121. Epub 2017 Sep 12. PMID: 28899971; PMCID: PMC6636827.
In general terms: ATP-based viability assays read luminescence as a measure of living cells.
As to `CC1(C)NC(=O)N(c2ccc([N+](=O)[O-])c(C(F)(F)F)c2)C1=O`, the Potency result was “inactive”.
The result for `COC(=O)C1=C(C)NC(C)=C(C(=O)OCCCN2CCC(c3ccccc3)(c3ccccc3)CC2)C1c1cccc([N+](=O)[O-])c1` (stereo not given) reads “inactive”.
The result for `C=CCc1cc(OC)c(O)c(C(=O)NCCO)c1` reads “inactive”.
Under `CN1C(C(=O)Nc2ccccn2)=C(O)c2sccc2S1(=O)=O` stands “inactive”; under `COc1cc(OC)c(C(=O)CCCN2CCCC2)c(OC)c1`, “inactive”; under `CCC1=C(C)CN(C(=O)NCCc2ccc(S(=O)(=O)NC(=O)NC3CCC(C)CC3)cc2)C1=O` (stereo not given), “inactive”.
On to `COc1cc(Nc2c(C#N)cnc3cc(OCCCN4CCN(C)CC4)c(OC)cc23)c(Cl)cc1Cl`, for which the Potency is 5.26 µM (active).
Under `O=C(c1ccccc1)c1ccc2n1CCC2C(=O)O` (stereo not given) stands 8.33 µM (active); under `CCC[C@@H]1C[C@@H](C(=O)N[C@@H]([C@H]2O[C@H](SC)[C@H](O)[C@@H](O)[C@H]2O)[C@@H](C)O)N(C)C1`, “inactive”.
The result for `CC1(C)C(=O)N(CCN2CCC(C(=O)c3ccc(F)cc3)CC2)c2ccccc21` reads 2.09 µM (active); that for `CC(C)Oc1ccc2c(=O)c(-c3ccccc3)coc2c1`, “inactive”.
As to `O=C(CCc1ccc(O)cc1)c1c(O)cc(O)cc1O`, the Potency was 0.059 µM (active).
Under `Cc1nc2n(c(=O)c1CCN1CCC(c3noc4cc(F)ccc34)CC1)CCCC2` stands “inactive”; under `CCN(CC)CCOc1ccc(Cc2ccccc2)cc1`, “inactive”.
Consider `Cc1cccc(C)c1OCC(=O)N[C@@H](Cc1ccccc1)[C@@H](O)C[C@H](Cc1ccccc1)NC(=O)[C@H](C(C)C)N1CCCNC1=O`, for which the Potency entry is “inactive”.
Under `COc1cc2c(cc1OC)C1CC(=O)C(CC(C)C)CN1CC2` (stereo not given) stands “inactive”; under `COCCCOc1ccnc(CS(=O)c2nc3ccccc3[nH]2)c1C` (stereo not given), “inactive”.
Take `CN(C)C(=O)[C@H](O)[C@H](Cc1ccccc1)NC(=O)c1cc2cc(Cl)ccc2[nH]1`: the Potency entry was “inactive”.
Consider `CCC(C)(Oc1ccc(C2(c3ccc(OC(C)(CC)C(=O)O)cc3)CCCCC2)cc1)C(=O)O` (stereo not given), for which the Potency result was “inactive”.
For `CN(C)CCCC1(c2ccc(F)cc2)OCc2cc(C#N)ccc21` (stereo not given), the Potency result was “inactive”.
Under `O=C(NCC1CCCCN1)c1cc(OCC(F)(F)F)ccc1OCC(F)(F)F` (stereo not given) stands 9.35 µM (active); under `c1cnc2cc3c(cc2n1)C1CNCC3C1`, “inactive”.
Turning to `Nc1nc(OCc2ccccc2)c2[nH]cnc2n1`, the Potency result was “inactive”.
Consider `CCc1nc(N)nc(N)c1-c1ccc(Cl)cc1`, for which the Potency result is “inactive”.
For the compound `O=Nc1c(-c2c(O)[nH]c3cc(Br)ccc23)[nH]c2ccccc12`, the Potency was 4.69 µM (active).
On to `O=P(O)(O)C(O)(Cn1ccnc1)P(=O)(O)O`, for which the Potency result was “inactive”.
As for `Cc1cc(=O)c2c(O)c3c(O)cc(=O)c4c3c3c(cc(O)c1c23)C(C)(C)C=4O`, the Potency was 0.372 µM (active).
Regarding `CC(C)CC(=O)N[C@H](C(=O)N[C@H](C(=O)N[C@@H](CC(C)C)[C@@H](O)CC(=O)N[C@@H](C)C(=O)N[C@@H](CC(C)C)[C@@H](O)CC(=O)O)C(C)C)C(C)C` (Isovaleryl-VV[Sta]A[Sta]-OH), the Potency entry is “inactive”.
Turning to `S=c1nc[nH]c2nc[nH]c12`, the Potency result is “inactive”.
For `CN(C)C(=O)COC(=O)Cc1ccc(OC(=O)c2ccc(N=C(N)N)cc2)cc1`, the Potency was 0.662 µM (active).
Under `COc1cc2c(N3CCN(C(=O)Nc4ccc(OC(C)C)cc4)CC3)ncnc2cc1OCCCN1CCCCC1` stands 8.33 µM (active); under `Nc1cc(C(Cl)=C(Cl)Cl)c(S(N)(=O)=O)cc1S(N)(=O)=O`, “inactive”.
Consider `CCOC(=O)C(C)Oc1cccc2c(=O)n(CC(=O)Nc3ccc4c(c3)OCCO4)ccc12` (stereo not given), for which the Potency entry is “inactive”.
On to `CNC[C@H](O)c1ccc(O)c(O)c1`, for which the Potency entry is “inactive”.
On to `CN(C)c1ccc2nc3ccc(=[N+](C)C)cc-3sc2c1`, for which the Potency was 4.18 µM (active).
As to `CCN(CC)CCOc1ccc(Nc2ncc3cc(-c4c(Cl)cccc4Cl)c(=O)n(C)c3n2)cc1`, the Potency was 1.32 µM (active).
As to `Cc1cc(C2CCCCC2)n(O)c(=O)c1`, the Potency is 4.69 µM (active).
On to `O=c1c(O)c(-c2ccc(O)cc2O)oc2cc(O)cc(O)c12`, for which the Potency entry was “inactive”.
`COc1c(O)cc2c(c1O)[C@@H]1O[C@H](CO)[C@@H](O)[C@H](O)[C@H]1OC2=O`: the Potency entry was “inactive”.
In the case of `O=c1ccc2ccc(O)c(O)c2o1`, the Potency is 11.8 µM (active).
